Records with an inconclusive call do not appear. Values without a mark were called inactive. Calls of active or inactive are those of the source. The call rests on the fitted dose curve; in most records, active means well fitted curve in the direction sought with a large enough effect; inconclusive means small, poorly fitted or top-dose-only effect, or another doubt; inactive means no such curve, though single readings can be large; an effect the other way counts as inactive or inconclusive.

Potency and activity, negative = cell killing data for 31 compounds are collected here from PubChem BioAssay (NCATS).

In one assay the test system is Tov-21-G. Put plainly: Primary qHTS to identify gynecologic anti-cancer compounds using libraries of approved drugs and bioactive compounds (AID 1345084). Further: nearly all actives have a fitted effect of over 55% in size. The note with it: Gynecologic cancer cell panel viability, ATPlite luminescence, 48 h; series mostly up to 57.5 µM. The gist of the method: (§1)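 Cytotoxicity screen measuring ATP content by luciferase luminescence. Each compound is applied at five concentrations for 48 h at 37 C with 5% CO2.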
(In general: In qHTS, concentration-response curves come from the screen itself.)

Another assay relates to Tov112D. Described as above. Conditions: Gynecologic cancer cell panel viability, ATPlite luminescence, 48 h; series mostly up to 57.5 µM. The gist of the method: as §1
In general terms: In ATP-based viability assays light output follows the ATP content of the culture.

The nature of assay [1]: Drug repurposing screens with cells derived from glioblastoma tumor samples (AID 1345199). Further: nearly all actives have a fitted effect of over 40% in size. The note with it: GBM patient neurospheres viability, ATP luminescence, 48 h. The gist of the method:
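Primary testing used CD133+ neurospheres from four GBM patients, seven concentrations, 48 h exposure and ATP-based viability; confirmation added three slower-growing patient lines.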

The mark [2] stands for this setting: at 45.9 µM (top of the series), tumour line B.
The mark [3] stands for this setting: at 45.9 µM (top of the series), tumour line D.
[4] abbreviates: at 46.1 µM (top of the series), tumour line C.
[5] abbreviates: at 46 µM (top of the series), tumour line A.
On the % scale 0 is the no-effect control and ±100 the full control effect; potency means the concentration at half of the fitted maximal effect.

On to `CCn1cc(C(=O)O)c(=O)c2cc(F)c(N3CCNCC3)nc21`, for which the Potency entry with Tov-21-G and with Tov112D was “inactive” each time. Moreover, the activity, negative = cell killing was -1.66% in assay [1] (at 20 µM (top of the series), tumour line C); -1.31% in assay [1] (at 21.2 µM (top of the series), tumour line B); -17.3% in assay [1] (at 21.2 µM (top of the series), tumour line D); -3.28% in assay [1] (at 21.3 µM (top of the series), tumour line A).
As to `Clc1ccccc1CN1CCc2sccc2C1`, the Potency result with Tov-21-G and in the assay with Tov112D was “inactive” throughout. Besides, the activity, negative = cell killing in assay [1] (setting [2]) was -14.5%; in assay [1] (setting [3]) it was -10.5%; in assay [1] (setting [4]), 4.64%.
Consider `CCc1c2c(nc3ccc(OC(=O)N4CCC(N5CCCCC5)CC4)cc13)-c1cc3c(c(=O)n1C2)COC(=O)[C@]3(O)CC`, for which the Potency entry in the assay on Tov-21-G was “inactive”. Also, the figures for the Potency (in the assay with Tov112D; in assay [1] (tumour line A)) were 10 µM (active) and 1 µM (active), respectively. The activity, negative = cell killing in assay [1] (setting [4]) was -5.46%.
Regarding `CC1=CC(=O)c2ccccc2C1=O`, the Potency result in the assay on Tov-21-G and with Tov112D was “inactive” in each case. For the same compound, the activity, negative = cell killing in assay [1] (setting [4]) is -17.3%. The figures for the Potency in assay [1] (tumour line A) and in assay [1] (tumour line D) were 35.5 µM (active) and 22.4 µM (active), respectively.
For `CCN[C@H]1C[C@H](C)S(=O)(=O)c2sc(S(N)(=O)=O)cc21`, the Potency entry with Tov-21-G and in the assay on Tov112D was “inactive” in each case. Further, the activity, negative = cell killing in assay [1] (setting [2]) is -1.09%; in assay [1] (setting [3]) it was 3.44%; in assay [1] (setting [4]), -27%.
As for `COc1ncnc(NS(=O)(=O)c2ccc(N)cc2)c1OC`, the Potency entry with Tov-21-G and with Tov112D was “inactive” in each case. Besides, the figures for the activity, negative = cell killing in assay [1] (setting [2]), in assay [1] (setting [3]) and in assay [1] (setting [4]) were -5.91%, -22.1% and -21.2%, respectively.
In the case of `CCCc1cc(C(N)=S)ccn1`, the Potency result with Tov-21-G and with Tov112D was “inactive” in each case. Further, the activity, negative = cell killing was -7.71% in assay [1] (setting [2]), -14.3% in assay [1] (setting [3]) and 5.43% in assay [1] (setting [4]).
Consider `CCOC(=O)[C@H](CCc1ccccc1)N[C@H]1CCc2ccccc2N(CC(=O)O)C1=O`, for which the Potency result in the assay on Tov-21-G and in the assay on Tov112D was “inactive” in each case.
Regarding `CCC(C)(C)c1ccc(CC(C)CN2C[C@@H](C)O[C@@H](C)C2)cc1` (stereo partly specified), the Potency entry in the assay with Tov-21-G and in the assay with Tov112D was “inactive” each time.
`CCC(=O)O[C@]1(C(=O)CCl)[C@@H](C)C[C@H]2[C@@H]3CCC4=CC(=O)C=C[C@]4(C)[C@@]3(F)[C@@H](O)C[C@@]21C`: the Potency result with Tov-21-G and in the assay on Tov112D was “inactive” in each case. Moreover, the activity, negative = cell killing in assay [1] (setting [2]) was -2.08%; in assay [1] (setting [3]) it was 0.817%; in assay [1] (setting [4]), 10.1%.
For `COc1cc([C@@H]2c3cc4c(cc3[C@H](O)[C@H]3COC(=O)[C@H]23)OCO4)cc(OC)c1OC`, the Potency with Tov-21-G was 0.199 µM (active).
With `CCOC(=O)c1ccc(C#Cc2ccc3c(c2)C(C)(C)CCS3)nc1`, the Potency result with Tov-21-G and in the assay with Tov112D was “inactive” throughout.
`O=c1oc2c(O)c(O)cc3c(=O)oc4c(O)c(O)cc1c4c23`: the Potency entry in the assay with Tov-21-G and in the assay on Tov112D was “inactive” in each case. Also, the activity, negative = cell killing is -21.4% in assay [1] (setting [2]) and -1.64% in assay [1] (setting [4]).
With `C[C@@H](CN1CC(=O)NC(=O)C1)N1CC(=O)NC(=O)C1`, the Potency entry in the assay with Tov-21-G and in the assay on Tov112D was “inactive” in each case. For the same compound, the activity, negative = cell killing in assay [1] (setting [2]) was -2.51%; in assay [1] (setting [3]) it was -10.3%; in assay [1] (setting [4]), -0.792%.
As for `O=NN(CCCl)C(=O)NC1CCCCC1`, the Potency entry in the assay with Tov-21-G and in the assay with Tov112D was “inactive” in each case. The activity, negative = cell killing in assay [1] (setting [2]) was -2.15%; in assay [1] (setting [3]) it was -13.5%; in assay [1] (setting [4]), -16.6%.
Turning to `NC(=O)c1cccnc1`, the Potency entry in the assay on Tov-21-G and in the assay on Tov112D was “inactive” throughout. For the same compound, the activity, negative = cell killing in assay [1] (setting [2]) is -7.44%; in assay [1] (setting [3]), -0.242%; in assay [1] (setting [5]) it was -16%; in assay [1] (setting [4]), 4.44%.
Regarding `CC(C)C1CCC(C(=O)N[C@H](Cc2ccccc2)C(=O)O)CC1` (stereo partly specified), the Potency entry with Tov-21-G and in the assay on Tov112D was “inactive” throughout. The activity, negative = cell killing was -7.58% in assay [1] (setting [2]), 5.65% in assay [1] (setting [3]), -15.4% in assay [1] (setting [5]) and -13.4% in assay [1] (setting [4]).
With `CNC1CCCN(c2c(F)cc3c(=O)c(C(=O)O)cn(C4CC4)c3c2OC)C1` (stereo unspecified), the Potency entry in the assay with Tov-21-G and with Tov112D was “inactive” in each case. Besides, the activity, negative = cell killing in assay [1] (setting [2]) is 0.798%; in assay [1] (setting [3]) it was -8.95%; in assay [1] (setting [5]) it was -37.3%; in assay [1] (setting [4]) it was -5.21%.
For `O=C(NCC1CN(c2ccc(N3CCOCC3=O)cc2)C(=O)O1)c1ccc(Cl)s1` (stereo unspecified), the Potency entry in the assay with Tov-21-G and in the assay on Tov112D was “inactive” in each case.
In the case of `C1CCC(C(CC2CCCCN2)C2CCCCC2)CC1` (stereo unspecified), in the assay on Tov-21-G, the Potency was 31.6 µM (active).
As to `CN(Cc1cc(Br)cc(Br)c1N)C1CCCCC1`, the Potency entry in the assay on Tov-21-G and in the assay on Tov112D was “inactive” throughout. Besides, the activity, negative = cell killing in assay [1] (setting [2]) was -30.4%; in assay [1] (setting [4]), -4.61%. The Potency in assay [1] (tumour line A) was 5.62 µM (active).
In the case of `NC(=O)N1c2ccccc2CC(=O)c2ccccc21`, the Potency entry with Tov-21-G and in the assay with Tov112D was “inactive” throughout. For the same compound, the activity, negative = cell killing in assay [1] (setting [2]) is -29.6%; in assay [1] (setting [3]) it was -1.67%; in assay [1] (setting [4]), -9.41%.
Regarding `Cc1c(-c2ccc(O)cc2)n(Cc2ccc(OCCN3CCCCCC3)cc2)c2ccc(O)cc12`, the Potency entry in the assay on Tov-21-G is “inactive”.
For `COCCCOc1cc(C[C@@H](C[C@H](N)[C@@H](O)C[C@H](C(=O)NCC(C)(C)C(N)=O)C(C)C)C(C)C)ccc1OC`, the Potency entry in the assay with Tov-21-G and in the assay with Tov112D was “inactive” in each case. Moreover, the activity, negative = cell killing is 9.07% in assay [1] (setting [2]), 12.6% in assay [1] (setting [3]) and 3% in assay [1] (setting [4]).
On to `COc1nc(N)nc2c1ncn2[C@@H]1O[C@H](CO)[C@@H](O)[C@@H]1O`, for which the Potency entry in the assay with Tov-21-G and in the assay with Tov112D was “inactive” throughout. Besides, the activity, negative = cell killing in assay [1] (setting [2]) is -17.9%; in assay [1] (setting [3]), 6.59%; in assay [1] (setting [5]), -10%; in assay [1] (setting [4]), -10.9%.
On to `C[C@]12C=CC(=O)C=C1CC[C@@H]1[C@@H]2C(=O)C[C@@]2(C)[C@H]1CC[C@]2(O)C(=O)CO`, for which the Potency entry with Tov-21-G and in the assay on Tov112D was “inactive” in each case. The activity, negative = cell killing in assay [1] (setting [2]) is -6.23%; in assay [1] (setting [3]) it was 5.45%; in assay [1] (setting [4]), -7.06%.
As to `CC[C@H](C)C(=O)O[C@H]1C[C@@H](C)C=C2C=C[C@H](C)[C@H](CC[C@@H]3C[C@@H](O)CC(=O)O3)[C@H]21`, the Potency entry in the assay on Tov-21-G and in the assay on Tov112D was “inactive” in each case.
For `COc1ccc2c(c1)c(CC(=O)OCC(=O)O)c(C)n2C(=O)c1ccc(Cl)cc1`, the Potency result in the assay with Tov-21-G and in the assay on Tov112D was “inactive” in each case. Besides, the activity, negative = cell killing was -1.02% in assay [1] (setting [2]), -7.57% in assay [1] (setting [3]) and 8.41% in assay [1] (setting [4]).
Take `CC(C(=O)O)c1ccc2c(c1)CC(=O)c1ccccc1S2` (stereo unspecified): the Potency result in the assay on Tov-21-G and with Tov112D was “inactive” each time. The activity, negative = cell killing was -3.56% in assay [1] (setting [2]), -21.1% in assay [1] (setting [3]), -9.77% in assay [1] (setting [5]) and 5.54% in assay [1] (setting [4]).
As to `CC(C)Cn1cnc2c(N)nc3ccccc3c21`, the Potency result with Tov-21-G and with Tov112D was “inactive” in each case. The activity, negative = cell killing in assay [1] (setting [2]) is -23.5%.
On to `CCN(C)C(=O)Oc1cccc([C@H](C)N(C)C)c1`, for which the Potency entry in the assay on Tov-21-G and in the assay on Tov112D was “inactive” throughout. Besides, the activity, negative = cell killing in assay [1] (setting [2]) was -13.1%; in assay [1] (setting [3]) it was -25.1%; in assay [1] (setting [4]) it was -30%. Moreover, in assay [1] (tumour line A), the Potency is 20 µM (active).
